Compound activity deposited in PubChem BioAssay by National Center for Advancing Translational Sciences (NCATS).
Rows were chosen to be rich in hits. Some 10% of all compounds tested hit in one or more screens of this group.
GLS inh – glutaminase GLS (human) inhibition; 410,000 tested, 0.21% active; GLS enzymatic activity, qHTS titration; O94925; Potency, µM (doses to about 45.5 µM), actives largely listed as inhibitors
Target sequence (O94925 whole entry, looked up): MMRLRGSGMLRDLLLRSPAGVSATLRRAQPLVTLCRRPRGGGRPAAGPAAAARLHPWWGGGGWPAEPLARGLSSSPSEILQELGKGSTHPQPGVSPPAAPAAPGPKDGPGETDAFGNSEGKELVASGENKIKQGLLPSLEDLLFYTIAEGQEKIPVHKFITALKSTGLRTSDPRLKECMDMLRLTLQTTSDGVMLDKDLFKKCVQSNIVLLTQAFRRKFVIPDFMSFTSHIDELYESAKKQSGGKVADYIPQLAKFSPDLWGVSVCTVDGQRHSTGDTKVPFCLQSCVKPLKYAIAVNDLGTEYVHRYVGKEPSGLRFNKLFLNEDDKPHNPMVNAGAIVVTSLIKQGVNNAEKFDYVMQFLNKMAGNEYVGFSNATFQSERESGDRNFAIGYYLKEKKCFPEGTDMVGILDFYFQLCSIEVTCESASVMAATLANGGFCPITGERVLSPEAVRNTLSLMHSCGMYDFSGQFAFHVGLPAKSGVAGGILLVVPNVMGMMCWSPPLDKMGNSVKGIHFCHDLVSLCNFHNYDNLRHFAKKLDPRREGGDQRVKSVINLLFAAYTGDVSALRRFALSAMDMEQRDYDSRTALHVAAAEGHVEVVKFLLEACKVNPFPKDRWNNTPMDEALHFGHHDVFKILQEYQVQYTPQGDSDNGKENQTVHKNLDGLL
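hKGA in 45 mM KH2PO4 pH 8.2, 0.02% Tween-20 with pin-transferred compounds; 1 mM L-glutamine (stock) plus glutamate oxidase/HRP/Amplex Red coupling added. Fluorescence read initially and after 30 min at RT.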
BAZ2B inh – BAZ2B (human) inhibition; Q9UIF8; AlphaScreen BAZ2B-H3K14Ac peptide displacement; Potency, µM (doses to about 114 µM), actives largely listed as inhibitors; 360,000 tested, 4.4% active; also: nearly all actives have a fitted effect of over 60% in size
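Multi-concentration screen (max 110 uM) measuring displacement of acetylated histone H3 peptide from BAZ2B by AlphaScreen, using 50 nM protein, 50 nM peptide and 10 ug/mL streptavidin donor plus Ni-chelate acceptor beads.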
HP1b chromo inh – blocks HP1-beta chromodomain binding to methylated histone tails; P83916; AlphaScreen HP1-beta / biotin-H3K9me3 peptide binding; Potency, µM (series often up to 114 µM), actives largely listed as inhibitors; 390,000 tested, 0.56% active; also: nearly all actives have a fitted effect of over 70% in size
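Compound inhibition of the preformed complex between 50 nM HP1-beta and 50 nM biotinylated H3K9me3 peptide was read by AlphaScreen. Buffer was PBS pH 7.4 with 0.01% Tween-20. Incubations ran 30 min at room temperature, with 10 ug/mL donor/acceptor beads.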
G9a inh – inhibitors of human histone lysine methyltransferase G9a; Q96KQ7; G9a H3K9 monomethylation, AlphaScreen, 2 h; Potency, µM (series often up to 102 µM), usual class: inhibitors; 350,000 tested, 8.8% active; AID 504332; also: nearly all actives have a fitted effect of over 75% in size
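Using a bead-based AlphaScreen, monomethylated H3K9 product from 2 h room-temperature reactions (G9a 20 nM, peptide 500 nM, SAM 20 uM) was detected with 0.5 ug/mL rabbit anti-H3K9me1 antibody.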
JMJD2A Tudor inh – inhibitors of human JMJD2A Tudor domain; AlphaScreen JMJD2A-Tudor / H3K4me3 peptide binding; Potency, µM (highest dose often 114 µM), hits mostly inhibitors; 390,000 tested, 4.4% active; AID 504339; also: nearly all actives have a fitted effect of over 50% in size
Hits are given with their value; [ ] = remark or other dose. Calls follow the shape of the dose curve; as a rule, active = well fitted curve in the direction sought with a large enough effect; inconclusive = small, poorly fitted or top-dose-only effect, or another doubt; inactive = no such curve, though single readings can be large; an effect the other way counts as inactive or inconclusive.

What do the screens show for `Cc1ccc(NS(=O)(=O)c2ccc(-c3coc(C)n3)cc2)c(Cl)c1`?
GLS inh: inactive

How did O=C(c1ccc(Cl)c(NC2=NC3CS(=O)(=O)CC3S2)c1)N1CCN(c2ccc(F)cc2)CC1 (centres undefined) do in these assays?
GLS inh: inactive; BAZ2B inh: inactive; HP1b chromo inh: inactive; JMJD2A Tudor inh: inactive

How did CCOC(=O)c1cc(S(=O)(=O)Nc2ccccc2OCC)[nH]n1 do in these assays?
GLS inh: inactive; BAZ2B inh: 50.1µM; HP1b chromo inh: inactive; G9a inh: 8.91µM; JMJD2A Tudor inh: 50.1µM

Results for COCCCNc1ccn2nc(-c3ccc(OCc4ccccc4)cc3)cc2n1 ?
GLS inh: inactive

How did CN(C)c1ccc(/C=C(/C#N)C(=O)NCc2ccccc2)o1 do in these assays?
GLS inh: inactive; BAZ2B inh: inactive; HP1b chromo inh: inactive; G9a inh: 3.5µM; JMJD2A Tudor inh: inactive

What do the screens show for `CC(C)CCNC(=O)c1ccc2nc(Cc3ccccc3)oc2c1`?
GLS inh: inactive; BAZ2B inh: inactive; HP1b chromo inh: inactive; G9a inh: inactive; JMJD2A Tudor inh: inactive

What do the screens show for `Cc1cccc(NC(=S)N/N=C/c2cccc(O)c2)c1C`?
GLS inh: inactive; BAZ2B inh: inactive; HP1b chromo inh: inactive; G9a inh: inactive; JMJD2A Tudor inh: inactive

How did COc1ccc(/C=N/N2CCN(C)CC2)cc1O do in these assays?
GLS inh: inactive; BAZ2B inh: inactive; HP1b chromo inh: inactive; G9a inh: 31.6µM; JMJD2A Tudor inh: inactive

Results for CC12CCC(=O)C=C1CCC1C2C(O)CC2(C)C1CCC2(O)C(=O)COC(=O)COCC(=O)O (centres undefined) ?
GLS inh: inactive; HP1b chromo inh: inactive; JMJD2A Tudor inh: inactive

How did CCOc1ccc(C2C3=C(CC(C)(C)CC3=O)N(CC(=O)O)C3=C2C(=O)CC(C)(C)C3)cc1OCC do in these assays?
GLS inh: inactive; BAZ2B inh: inactive; HP1b chromo inh: inactive; G9a inh: 50.1µM; JMJD2A Tudor inh: inactive

Results for Cc1ccccc1/C=N\NC(=O)c1csnn1 ?
GLS inh: inactive; BAZ2B inh: inactive; HP1b chromo inh: inactive; G9a inh: inconclusive; JMJD2A Tudor inh: inactive

How did O=C(CCN1C(=O)/C(=C/c2cccs2)SC1=S)Nc1ccc(O)cc1 do in these assays?
GLS inh: inactive; BAZ2B inh: inactive; HP1b chromo inh: inactive; G9a inh: inactive; JMJD2A Tudor inh: inactive

How did O=C(NCC1CCCO1)c1ccc2c(=O)n(CC3CCCO3)c(=S)[nH]c2c1 (centres undefined) do in these assays?
GLS inh: inactive; BAZ2B inh: inconclusive; HP1b chromo inh: inactive; G9a inh: inconclusive; JMJD2A Tudor inh: 7.9µM

How did CCC(=O)N1CCCc2cc(S(=O)(=O)N3CCC(C(=O)NC4CCC(C)CC4)CC3)ccc21 (centres undefined) do in these assays?
GLS inh: inactive; BAZ2B inh: inactive; HP1b chromo inh: inactive; G9a inh: inactive; JMJD2A Tudor inh: inactive

How did COc1ccc(C(=O)N/N=C/c2ccc(N3CCOCC3)s2)cc1OC do in these assays?
GLS inh: inactive; BAZ2B inh: inactive; HP1b chromo inh: inactive; G9a inh: inactive[12.7 µM]; JMJD2A Tudor inh: inactive

How did Cc1ccc(-n2c(COc3ccccc3)n[nH]c2=S)cc1 do in these assays?
GLS inh: inconclusive; BAZ2B inh: inactive; HP1b chromo inh: inactive; G9a inh: 7.9µM; JMJD2A Tudor inh: inactive

Results for CCOC(=O)C1Nc2ccccc2C2C(O)C(O)CC12 (centres undefined) ?
GLS inh: inactive; HP1b chromo inh: inactive; JMJD2A Tudor inh: 50µM

Results for CN(C)c1ccc(/C=C(/NC(=O)c2ccccc2)C(=O)N2CCCC2)cc1 ?
GLS inh: inconclusive; BAZ2B inh: inactive; HP1b chromo inh: inactive; G9a inh: 10µM; JMJD2A Tudor inh: inactive

How did COc1ccccc1-c1c(C(F)(F)F)oc2cc(OC(=O)c3ccc([N+](=O)[O-])cc3)ccc2c1=O do in these assays?
GLS inh: inactive; BAZ2B inh: inconclusive; HP1b chromo inh: inconclusive; G9a inh: 25µM; JMJD2A Tudor inh: inconclusive

How did COC(=O)c1ccc(N2C(=O)CC(N(C)CCc3ccc(OC)c(OC)c3)C2=O)cc1 (centres undefined) do in these assays?
GLS inh: inactive; BAZ2B inh: inactive; HP1b chromo inh: inactive; G9a inh: 35µM; JMJD2A Tudor inh: inactive

What do the screens show for `C#CCOCCOCCOCCNc1nc(N2CCN(C(=O)[C@H]([C@@H](C)CC)n3cc([C@@H](N)CO)nn3)CC2)nc(N2CCN(C(=O)[C@H](Cc3cc4ccccc4[nH]3)n3cc([C@@H](N)C(C)CC)nn3)CC2)n1` (some centres undefined)?
BAZ2B inh: 50µM; G9a inh: inconclusive

Results for C=CCn1c(SCC(=O)c2ccccc2)nnc1-c1cc2ccccc2o1 ?
GLS inh: inactive; BAZ2B inh: inactive; HP1b chromo inh: inactive; G9a inh: 50.1µM; JMJD2A Tudor inh: inactive

What do the screens show for `Cc1ccc(C)c(NC(=O)CN(C)C(C)C(=O)N2CC(C)CC(C)C2)c1` (centres undefined)?
GLS inh: inactive; BAZ2B inh: inactive; HP1b chromo inh: inactive; G9a inh: 56µM; JMJD2A Tudor inh: inactive

Results for CN(C1CCCC1)C1CCN(C(=O)CNC(=O)/C=C/c2ccccc2)CC1 ?
GLS inh: inactive; BAZ2B inh: inactive; HP1b chromo inh: inactive; G9a inh: inactive; JMJD2A Tudor inh: inactive

What do the screens show for `CC1=C(C(=O)OCCBr)C(c2cccc3ccccc23)NC(=O)N1` (centres undefined)?
GLS inh: inactive; BAZ2B inh: inactive; HP1b chromo inh: inactive; G9a inh: 79µM; JMJD2A Tudor inh: inactive

How did O=C(CCN1CCN(Cc2ccccc2)CC1)NNC(=O)Cc1ccc(Cl)c(Cl)c1 do in these assays?
GLS inh: inactive; BAZ2B inh: inactive; HP1b chromo inh: inactive; G9a inh: inactive; JMJD2A Tudor inh: inactive

Results for COC(=O)C1=C(C)N(Cc2ccccc2)C(=NCc2ccc(OC)cc2)N[C@H]1c1ccccc1 ?
GLS inh: inactive; BAZ2B inh: inconclusive; HP1b chromo inh: inactive; JMJD2A Tudor inh: inconclusive

Results for COC(=O)c1c(C)[nH]c(C(=O)C(C)OC(=O)C2CC(=O)N(CCc3ccccc3)C2)c1C (centres undefined) ?
GLS inh: inactive; BAZ2B inh: 56.2µM; HP1b chromo inh: inactive; G9a inh: inactive[2.33 µM]; JMJD2A Tudor inh: inactive

How did CC(C)CCN1C(=O)c2ccccc2C1c1nnnn1C(C)C (centres undefined) do in these assays?
GLS inh: inactive

How did Cc1c(C)n2c(SCC(=O)N3CCOCC3)nnc2[nH]c1=O do in these assays?
GLS inh: inactive; BAZ2B inh: inactive; HP1b chromo inh: inactive; G9a inh: inactive[0.501 µM]; JMJD2A Tudor inh: 31.6µM

Results for O=C1NC(=O)C2C1C(c1cccs1)NN2Cc1ccccc1 (centres undefined) ?
GLS inh: inactive; BAZ2B inh: inconclusive; HP1b chromo inh: inactive; G9a inh: 50.1µM; JMJD2A Tudor inh: inactive

How did Cc1ccc2nc(Nc3ccc(Br)cc3)nc(-c3ccccc3)c2c1 do in these assays?
GLS inh: inactive; BAZ2B inh: inactive; HP1b chromo inh: inactive; G9a inh: inactive; JMJD2A Tudor inh: inactive

Results for COc1ccc(S(=O)(=O)Oc2cccc(C(=S)N3CCOCC3)c2)cc1 ?
GLS inh: inactive; BAZ2B inh: inactive; HP1b chromo inh: inactive; G9a inh: inactive; JMJD2A Tudor inh: inactive
